Results published in PubChem BioAssay (NCI).
The panel holds about 83,000 compounds, 20% with a hit somewhere; the sample as a whole holds those more often.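 In brief: 96-well plates, 48 h treatment, single concentration, percent growth endpoint.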

Legend:
Experiment in all cases: NCI-60 one-dose screen, 48 h (100 = growth as untreated, 0 = no growth, -100 = all killed)
Conditions in all cases: 10 µM unless noted; active = growth percent below 10; inactive = the rest
DU-145 prostate = tested on: DU-145 prostate
K-562 leukemia = tested on: K-562 leukemia
MALME-3M melanoma = tested on: MALME-3M melanoma
MDA-MB-231 breast = tested on: MDA-MB-231 breast
RXF 393 renal = tested on: RXF 393 renal
SF-268 CNS = tested on: SF-268 CNS
SF-295 CNS = tested on: SF-295 CNS
SF-539 CNS = tested on: SF-539 CNS
UACC-257 melanoma = tested on: UACC-257 melanoma
M14 melanoma = tested on: M14 melanoma

Measured: growth

CC(=O)O[C@H]1CC[C@]2(C)C3=C(C(=O)C[C@H]2C1(C)C)[C@]1(C)CC[C@H]([C@H](C)CCC(=O)O)[C@@]1(C)CC3=O
inactive: DU-145 prostate 108% | K-562 leukemia 86.8% | MALME-3M melanoma 98.1% | MDA-MB-231 breast 107% | RXF 393 renal 110% | SF-268 CNS 111% | SF-295 CNS 96.4% | SF-539 CNS 96.2% | UACC-257 melanoma 113% | M14 melanoma 99.3%

C=CCS(C)(=O)=O
inactive: DU-145 prostate 108% | K-562 leukemia 103% | MALME-3M melanoma 121% | MDA-MB-231 breast 97.9% | RXF 393 renal 98% | SF-268 CNS 103% | SF-295 CNS 93.8% | SF-539 CNS 96.3% | UACC-257 melanoma 89.5% | M14 melanoma 95.8%

N#CC1(O)CCCCC1
inactive: DU-145 prostate 103% | K-562 leukemia 102% | MALME-3M melanoma 104% | MDA-MB-231 breast 118% | RXF 393 renal 110% | SF-268 CNS 98.5% | SF-295 CNS 103% | SF-539 CNS 105% | UACC-257 melanoma 90.2% | M14 melanoma 95.7%

Oc1ccc2ccccc2c1CN1CCOCC1
inactive: DU-145 prostate 124% | K-562 leukemia 118% | MALME-3M melanoma 121% | MDA-MB-231 breast 109% | RXF 393 renal 128% | SF-268 CNS 102% | SF-295 CNS 110% | SF-539 CNS 81.4% | UACC-257 melanoma 120% | M14 melanoma 98%

NCCCN1CCCC1=O
inactive: DU-145 prostate 114% | K-562 leukemia 114% | MALME-3M melanoma 99.1% | MDA-MB-231 breast 108% | RXF 393 renal 122% | SF-268 CNS 113% | SF-295 CNS 111% | SF-539 CNS 109% | UACC-257 melanoma 97.3% | M14 melanoma 113%

C=CCc1cc(OC)c(OC)c(OC)c1
inactive: DU-145 prostate 102% | K-562 leukemia 105% | MALME-3M melanoma 109% | MDA-MB-231 breast 99% | RXF 393 renal 103% | SF-268 CNS 95.3% | SF-295 CNS 113% | SF-539 CNS 114% | UACC-257 melanoma 99.1% | M14 melanoma 103%

COC1CC(OC(=O)c2ccc([N+](=O)[O-])cc2)C(COC(=O)c2ccc([N+](=O)[O-])cc2)O1 (stereo not given)
inactive: DU-145 prostate 119% | K-562 leukemia 107% | MALME-3M melanoma 140% | MDA-MB-231 breast 105% | RXF 393 renal 103% | SF-268 CNS 112% | SF-295 CNS 94.5% | SF-539 CNS 105% | UACC-257 melanoma 91.9% | M14 melanoma 110%

C#CCSc1nnnn1-c1ccccc1
inactive: DU-145 prostate 79.1% | K-562 leukemia 86% | MALME-3M melanoma 104% | MDA-MB-231 breast 96% | RXF 393 renal 67.3% | SF-268 CNS 82.5% | SF-295 CNS 81.1% | SF-539 CNS 80.2% | UACC-257 melanoma 94.4% | M14 melanoma 104%

CC(=O)c1cccc(NS(=O)(=O)c2ccc(C)cc2)c1
inactive: DU-145 prostate 95.1% | K-562 leukemia 27.4% | MALME-3M melanoma 96.9% | MDA-MB-231 breast 83.7% | RXF 393 renal 96.3% | SF-268 CNS 89.3% | SF-295 CNS 87.6% | SF-539 CNS 74.6% | UACC-257 melanoma 86.6% | M14 melanoma 60.6%

CCCC(=O)CC(=O)c1ccccc1
inactive: DU-145 prostate 106% | K-562 leukemia 112% | MALME-3M melanoma 107% | MDA-MB-231 breast 111% | RXF 393 renal 93.6% | SF-268 CNS 97.3% | SF-295 CNS 97% | SF-539 CNS 104% | UACC-257 melanoma 80.9% | M14 melanoma 100%

CC(=O)Nc1ncc(S(=O)(=O)c2ccc([N+](=O)[O-])cc2)s1
inactive: DU-145 prostate 113% | K-562 leukemia 99.3% | MALME-3M melanoma 118% | MDA-MB-231 breast 123% | RXF 393 renal 115% | SF-268 CNS 100% | SF-295 CNS 112% | SF-539 CNS 113% | UACC-257 melanoma 104% | M14 melanoma 97.3%

N#CCCN1C(=O)CCC1C(=O)O (stereo not given)
inactive: DU-145 prostate 114% | K-562 leukemia 96.8% | MALME-3M melanoma 114% | MDA-MB-231 breast 129% | RXF 393 renal 115% | SF-268 CNS 97.3% | SF-295 CNS 101% | SF-539 CNS 104% | UACC-257 melanoma 93.4% | M14 melanoma 104%

Oc1cccc(CNC2CCCCC2)c1
inactive: DU-145 prostate 119% | K-562 leukemia 101% | MALME-3M melanoma 129% | MDA-MB-231 breast 102% | RXF 393 renal 114% | SF-268 CNS 103% | SF-295 CNS 120% | SF-539 CNS 106% | UACC-257 melanoma 119% | M14 melanoma 99.9%

C/C=C/C1OCC(CC)C(CCC)O1 (stereo not given)
inactive: DU-145 prostate 115% | K-562 leukemia 89.3% | MALME-3M melanoma 114% | MDA-MB-231 breast 100% | RXF 393 renal 124% | SF-268 CNS 101% | SF-295 CNS 113% | SF-539 CNS 99.1% | UACC-257 melanoma 93.5% | M14 melanoma 104%

CN=S(=O)(OCCCCCOS(=O)(=NC)c1ccc(C)cc1)c1ccc(C)cc1 (stereo not given)
inactive: DU-145 prostate 85.7% | K-562 leukemia 70.4% | MALME-3M melanoma 100% | MDA-MB-231 breast 97.2% | RXF 393 renal 123% | SF-268 CNS 99% | SF-295 CNS 91.6% | SF-539 CNS 90.7% | UACC-257 melanoma 124% | M14 melanoma 96.9%
